# Reference: the supplement of paper PMC12669032
# A number with no mark means an inactive call.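 Rule for the calls: active = AUC reduced over 20% with Padj below 0.05 in at least 2 of 3 replicates; inactive = otherwise.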
# Assays:
# Test in all cases: growth AUC relative to DMSO control (median of replicates) (fraction); higher = more growth (less inhibition), active = hit call of the paper
# Conditions in all cases: 20 µM; 24 h
# Akkermansia muciniphila = test system: Akkermansia muciniphila
# How it was run: (§1)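 Gut bacterial monocultures in mGAM were treated with 20 µM compound (1% DMSO) and grown anaerobically at 37 °C in round-bottom 96-well plates from OD600 0.05. OD600 was read hourly for 24 h, with the minimum OD set to 0. Area under the growth curve was normalised to the plate median of solvent-only wells, or to row and column medians on the industrial chemical plate. Each value is the median of three biological replicates, each grown on a separate day.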
# Bacteroides caccae = test system: Bacteroides caccae
# How it was run: as §1
# Bacteroides clarus = test system: Bacteroides clarus
# How it was run: as §1
# Bacteroides dorei = test system: Bacteroides dorei
# How it was run: as §1
# Bacteroides stercoris = test system: Bacteroides stercoris
# How it was run: as §1
# [1] = test system: Bacteroides thetaiotaomicron
# How it was run: as §1
# Bacteroides uniformis = test system: Bacteroides uniformis
# How it was run: as §1
# [2] = test system: Bifidobacterium longum subsp. longum
# How it was run: as §1
# Clostridium difficile = test system: Clostridium difficile
# How it was run: as §1
# Collinsella aerofaciens = test system: Collinsella aerofaciens
# How it was run: as §1
Compound,growth AUC (Akkermansia muciniphila),growth AUC (Bacteroides caccae),growth AUC (Bacteroides clarus),growth AUC (Bacteroides dorei),growth AUC (Bacteroides stercoris),growth AUC [1],growth AUC (Bacteroides uniformis),growth AUC [2],growth AUC (Clostridium difficile),growth AUC (Collinsella aerofaciens)
CCOP(=S)(OCC)Oc1ccc(S(C)=O)cc1 (stereo not given),0.951,0.974,0.967,0.985,0.951,0.968,0.993,0.97,0.994,1.05
OC(Cn1cncn1)(c1ccc(F)cc1)c1ccccc1F (stereo not given),0.876,0.976,0.971,0.988,1,0.98,0.999,1.21,1,0.985
CC(=O)O.CCCCCCCCCCCCN=C(N)N,1.28,1.02,0.988,0.985,1.17,1.01,0.986,0.917,1,0.972
CC(C)=NOCCOC(=O)[C@@H](C)Oc1ccc(Oc2cnc3cc(Cl)ccc3n2)cc1,0.861,0.965,1,0.958,0.876,0.937,0.899,0.924,0.981,0.954
CCOP(=S)(OCC)SCSCC,1.1,0.955,0.991,0.969,0.942,0.997,0.986,1.01,1.01,1.01
Cc1cc(Cl)ccc1N=CN(C)C.Cl,1.06,0.997,1.01,1.03,0.972,1.01,0.982,1.03,1.04,0.978
O=C(O)c1c(Cl)ccc2cc(Cl)cnc12,0.898,1,0.983,0.992,0.987,1.02,1,0.961,0.959,0.947
CCOP(=O)(NC(C)C)Oc1ccc(SC)c(C)c1 (stereo not given),1.19,0.974,0.982,0.877,0.92,0.998,0.931,1.01,0.976,0.95
CCCOC(=O)c1ccccc1C(=O)OCCC,1.16,1.04,1.03,0.983,1.18,0.992,0.989,1.05,0.999,1.01
CCC(C)c1cc([N+](=O)[O-])cc([N+](=O)[O-])c1O (stereo not given),1.07,0.967,0.879,0.902,0.865,0.876,0.889,0.981,0.951,0.956
CCCC(Cn1cncn1)c1ccc(Cl)cc1Cl (stereo not given),1.01,0.936,0.987,0.977,1.2,0.949,0.941,1.07,0.911,0.992
CN(C)C(CSS(=O)(=O)[O-])CSS(=O)(=O)[O-].[Na+].[Na+],0.921,0.916,1,1.09,1.04,0.983,1.14,1.25,0.955,0.969
Oc1ccc(Cl)cc1Cc1cc(Cl)ccc1O,0.202 (active),0.416 (active),0.154 (active),0.765,0.00782 (active),0.359 (active),0.163 (active),0.598 (active),0.633 (active),0.878
Cc1cc(C(C#N)c2ccc(Cl)cc2)c(Cl)cc1NC(=O)c1cc(I)cc(I)c1O (stereo not given),0.866,0.184 (active),0.0125 (active),0.0106 (active),0.00703 (active),0.0104 (active),0.0176 (active),0.121 (active),0.00624 (active),0.0767 (active)
CNC(=O)/C=C(\C)OP(=O)(OC)OC,1.05,1.03,0.991,1.02,1.09,1.01,1.01,0.947,1.04,1.04
O=S(=O)(c1ccccc1)c1ccccc1,0.901,0.966,1.01,0.993,1.03,0.997,0.982,1.01,1.02,0.964
ClC1=C(Cl)[C@]2(Cl)[C@@H]3[C@H]4C[C@H]([C@@H]5O[C@H]45)[C@@H]3[C@@]1(Cl)C2(Cl)Cl,0.861,0.979,0.864,0.958,0.773,0.925,0.709 (active),0.962,1,0.936
O=C(Nc1ccccc1)N(Cc1ccc(Cl)cc1)C1CCCC1,0.953,0.983,0.991,0.991,0.972,0.964,0.969,1.02,1.03,0.98
Oc1c(Cl)ccc(Cl)c1Cl,1.04,0.927,0.968,0.954,1.15,0.987,0.981,1.02,1,0.937

Compound,growth AUC (Akkermansia muciniphila),growth AUC (Bacteroides caccae),growth AUC (Bacteroides clarus),growth AUC (Bacteroides dorei),growth AUC (Bacteroides stercoris),growth AUC [1],growth AUC (Bacteroides uniformis),growth AUC [2],growth AUC (Clostridium difficile),growth AUC (Collinsella aerofaciens)
C[C@@H]1C[C@@H]([C@H](O)CC2CC(=O)NC(=O)C2)C(=O)[C@@H](C)C1,1.15,1.02,1.02,0.98,1.05,1.04,0.999,1.02,1.05,0.989
CCOc1ccccc1OS(=O)(=O)NC(=O)Nc1nc(OC)cc(OC)n1,1.02,1.05,0.972,1.05,0.901,1.01,0.993,0.967,1.13,1.03
CCN(Cc1ccc(Cl)nc1)/C(=C/[N+](=O)[O-])NC,0.913,0.991,0.991,0.975,0.939,0.972,1.01,0.983,0.981,0.976
COCc1cnc(C2=NC(C)(C(C)C)C(=O)N2)c(C(=O)O)c1 (stereo not given),1.12,0.971,1.03,0.918,1,0.999,1.01,1.22,0.973,0.998
COC(=O)C(C)N(C(=O)c1ccco1)c1c(C)cccc1C (stereo not given),1.07,0.872,0.984,0.85,0.985,0.727 (active),0.88,1.1,0.941,0.913
CNC(=O)Oc1ccccc1C(C)C,1.08,1.01,1.04,1.03,1.23,1.01,1.01,0.965,1.02,0.986
CNC(=O)c1cc(C#N)cc(C)c1NC(=O)c1cc(Br)nn1-c1ncccc1Cl,0.947,1.04,0.977,1.01,0.933,0.982,0.995,0.999,1,0.981
CCc1cnc(C2=NC(C)(C(C)C)C(=O)N2)c(C(=O)O)c1 (stereo not given),0.891,1.01,0.971,0.951,0.985,0.981,1.01,0.937,0.993,0.983
CC(=O)O.NC(N)=NCCCCCCCCNCCCCCCCCN=C(N)N,0.836,0.279 (active),0.442 (active),0.638 (active),0.186 (active),0.0333 (active),0.115 (active),0.136 (active),0.984,0.618 (active)
CNC(=O)ON=C(C)C(C)SC (stereo not given),1.1,0.726 (active),1.03,0.983,1.3,0.916,0.838,1.03,0.927,0.979
COP(=S)(OC)Oc1c(Cl)cc(C)cc1Cl,0.999,0.966,0.993,0.964,0.958,1.01,0.97,0.98,0.985,0.975
Cc1cnc2c(C(=O)O)c(Cl)ccc2c1,0.939,0.996,0.986,1.03,1.03,0.995,1.04,0.967,0.995,1.01
CO/C=C(/C(=O)OC)c1ccccc1Oc1cc(Oc2ccccc2C#N)ncn1,1.05,1.01,0.967,0.997,0.864,0.965,0.914,0.977,0.973,0.994
CCCCN(CC)C(=O)SCCC,0.957,1.01,1.01,0.972,1.11,0.979,0.976,0.983,1.03,0.982
COP(=S)(OC)Oc1ccc(Sc2ccc(OP(=S)(OC)OC)cc2)cc1,0.994,0.986,1.04,0.979,1.08,1.04,0.968,0.94,0.996,0.992
CCS(=O)(=O)Cc1ccccc1OC(=O)NC,1.05,0.949,1,0.994,1.1,0.971,0.995,1.01,0.977,1.05
CCNc1nc(NC(C)C)nc(SC)n1,0.916,0.959,0.997,0.976,1.19,0.985,1,0.988,0.999,0.983
NC(=S)c1c(Cl)cccc1Cl,0.917,0.943,0.97,0.935,1.01,1.03,0.972,1.05,1.02,0.962
CC(C)C1(C)N=C(c2ncccc2C(=O)O)NC1=O (stereo not given),0.976,0.918,1.01,0.761,1.17,0.974,1.02,1,0.991,0.978

Compound,growth AUC (Akkermansia muciniphila),growth AUC (Bacteroides caccae),growth AUC (Bacteroides clarus),growth AUC (Bacteroides dorei),growth AUC (Bacteroides stercoris),growth AUC [1],growth AUC (Bacteroides uniformis),growth AUC [2],growth AUC (Clostridium difficile),growth AUC (Collinsella aerofaciens)
CC(C)=CC1C(C(=O)OCc2cccc(Oc3ccccc3)c2)C1(C)C (mixture of isomers),1.21,0.961,0.994,0.917,1.01,1,0.991,0.864,1.02,0.914
Clc1ccc(C(c2ccc(Cl)cc2)C(Cl)(Cl)Cl)cc1,1.1,0.934,0.763 (active),0.955,0.127 (active),0.866,0.798 (active),0.886,0.943,0.869
O=NN(CCO)CCO,1.01,1.01,1.02,0.979,1.18,1.01,1.02,0.837,1.01,0.994
CNc1cnn(-c2cccc(C(F)(F)F)c2)c(=O)c1Cl,0.94,0.979,1.02,1.01,0.914,0.994,0.991,0.989,0.937,1.03
Cl.NC1=NCCN1Cc1ccc(Cl)nc1,1.03,1.03,1.02,0.975,1.14,1.04,1.01,1.02,1.06,1.03
CCN(CC)C(=S)[S-].O.O.O.[Na+],0.862,0.981,1.01,0.978,1.08,0.848,1.01,0.961,1.04,0.925
CCOP(=S)(OCC)Oc1nc(Cl)n(C(C)C)n1,1.04,0.932,1.02,1.01,1.14,1.01,0.972,0.964,0.982,1.02
Oc1c(Br)cc(Br)cc1Br,0.965,0.916,0.917,1.01,1.22,1.01,0.966,0.984,0.982,0.991
ClCC(Br)CBr (stereo not given),0.997,1.04,0.981,0.974,0.996,1,0.957,1,1,0.992
CCOC(=O)c1cn2nc(OP(=S)(OCC)OCC)cc2nc1C,1.14,0.973,0.945,0.904,0.876,0.991,0.834,1.05,0.988,0.967
O=C(Cc1ccccc1)N/C(=N\OCC1CC1)c1c(C(F)(F)F)ccc(F)c1F,1.23,0.936,0.965,0.945,0.852,0.959,0.912,0.975,0.957,0.915
CCOP(=O)(Sc1ccccc1)Sc1ccccc1,1.16,0.985,0.895,0.927,0.795,0.932,0.881,1.02,0.984,1.03
O=C(NCCc1ncc(C(F)(F)F)cc1Cl)c1ccccc1C(F)(F)F,0.849,0.978,1.01,1,0.951,0.973,0.987,0.974,0.996,1
O=C(Nc1ccccc1)Nc1ccnc(Cl)c1,0.926,0.9,0.949,0.977,0.926,0.94,0.886,0.959,0.941,1.01
CSc1nnc(C(C)(C)C)c(=O)n1N,0.996,1.07,1.01,1.02,1.06,0.996,1.02,1.09,1.03,1
O=[N+]([O-])c1ccccc1,1.11,1.01,1.02,0.97,1.13,1.03,1,1.06,1.01,0.951
COP(=S)(OC)Oc1ccc(SC)c(C)c1,0.903,0.943,0.952,1,0.995,1.03,0.977,0.963,1.03,0.977
COc1cc(OC)nc(NC(=O)NS(=O)(=O)c2ncccc2C(=O)N(C)C)n1,1,0.94,0.98,0.957,1.11,1.01,1.01,0.96,1,0.965
COC(=O)N(C(=O)N1CO[C@@]2(C(=O)OC)Cc3cc(Cl)ccc3C2=N1)c1ccc(OC(F)(F)F)cc1,0.961,0.952,0.965,0.982,0.965,0.873,0.98,0.83,0.916,0.884
